Measurements taken from the OligoGym collection.

Each sequence was assayed against CTNNBL1 (assay: pooled miR-30 sensor sort-seq; sequence = guide strand). Conditions: shRNA.
Also: reference of the scale not given here.

| Sequence | sensor-assay potency score (higher = more potent) |
| --- | --- |
| TACTCCTTGATGATATGCCTGA | -0.148 |
| TACAGCATTCAGCTCCACCAGA | -0.685 |
| AAGCACATCGATTCCATCCAGC | -0.642 |
| TTAAACACGGATAACTGCTGAA | -0.397 |
| TTTTTTTGTCATCATCCGCTTC | -0.298 |
| TTGTCTGGAAACTTAATCCGCA | -0.219 |

Each sequence was assayed against CTSB in the same assay as above. Conditions: shRNA.

| Sequence | sensor-assay potency score (higher = more potent) |
| --- | --- |
| TTCTCGCTATTGGAGACGCTGT | -1.66 |
| TTTTCTTGTCCAGAAGTTCCAA | -0.152 |
| TTCTGATTCGATTCCACAGTGA | -0.73 |
| TTGGCAACCAGCCAGTAGGGTG | -1.27 |
| TTCTATTAAAGAATCATGCTGA | 0.656 |
| TATCCGTAGTGCTTGTCCTGTT | -0.438 |
| TTTGTTGACATAGTTGACCAGC | -0.0911 |
| TCGGTAAACATAACTCTCTGGG | -0.352 |
| TCTCTGATCTCTTTGATGGTGG | -0.142 |
| TAAACATAACTCTCTGGGGTGG | -0.755 |
| TTGTAGGTCGGGCTGTAGCCAG | -1.22 |
| TGACGTGTTGGTACACTCCTGA | 0.569 |
| ATAGTTGACCAGCTCATCCGAC | -0.423 |
| TTGGTGTGGATGCAGATCCGGT | -1.05 |
| TTGTAGAGCAGGAAGTCCGAAT | -0.653 |
| TGTTGGTACACTCCTGACTTGT | -1.2 |
| TCACAGATCTTGCTACACTTGG | -0.121 |
| TTTCTTGTCCAGAAGTTCCAAG | -1.12 |
| TAGTTGACCAGCTCATCCGACA | -0.966 |
| TAACTTGACAGGGTGAAGCTGT | -0.16 |
| TTGTCCAGAAGTTCCAAGCTTC | -0.113 |
| TTCCACAGTGATCCTGTCCTCT | -0.145 |
| TTGTCCTGTTTGTAGGTCGGGC | -0.855 |
| TTTTTGTAGATCTCGGCCATGA | -0.154 |

Each sequence was assayed against CTSH in the same assay as above. Conditions: shRNA.

| Sequence | sensor-assay potency score (higher = more potent) |
| --- | --- |
| TATATGTGGAAAGTAGCCCTTC | 0.309 |
| TTCTCCATACCCAACAGCCAGT | -1.28 |
| TGCTTAGACATCCATGACTTGA | -1.27 |
| TTATCTTCCTCCAGTTGCTGGC | -0.0224 |
| TTCCTCGTCATAGATTGTGATG | -1.43 |
| TCGTCATAGATTGTGATGTTGG | -0.963 |
| TTTATCTGGAGTTTTATGGCAG | -0.245 |
| TTCAGTGCCATTTTAAATGTGT | 0.219 |
| TACATCCTTGACAAAGCCGATG | -1.28 |
| TTATCTGGAGTTTTATGGCAGG | -0.729 |
